Test system: VDR:RXRa (NR concentration 270 nM, RXRa partner concentration 90 nM)
Experiment: PBM binding z-score (relative to random genomic background probes); higher = stronger binding; sequences stand for … in GC…GCGATTGACAGCGTAGAATGAAGG
Experimental: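 Protein-binding microarray (Agilent 4x180K custom design, double-stranded 60-nt probes: 5' GC cap, 34-nt variable region, 24-nt constant primer region; full probe sequence given). Purified or IVT nuclear receptor:RXRα heterodimers (3:1 NR:RXRα, mostly 270:90 nM) or homodimers were incubated for 1 h in PBS with 2% milk and no ligand, then detected with Alexa488 antibodies. Fluorescence from o1-orientation probes (~5 replicates averaged) was converted to z-scores against 500 random hg19 background probes. Variable regions are seed direct-repeat (DR0–DR5) sites, all their single-nucleotide variants and half-site ablations.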

First: GATACAGGGTCAGCTACAGGCCAGAGTATGGAAA
Second: TAGCCTAGTTCATTCAGGGGCCAGTATAGAAAGC
The PBM binding z-score of the first is higher: 2.55 for the first, 2 for the second.

Going from CGTCAAAGTCCAAGGTAACGTAACAGAAAGCAGC to CCTAGTTGGTCAAGGTCACACCCGCTATAGGTAC, the PBM binding z-score rises from -0.137 to 3.99.

Compared with ATCAAAAGGTCGAGGTGAGTATAGAGAAAGGGAA, CGTCCAAGGTCACAGAGGTCAGTGAATGCCGAGT is higher in PBM binding z-score: 3.29 for the first, 7.74 for the second.

First: TCGAGTAGGTCACGGGGGCATTCAGGGATGAAGA
Second: CGTCCGAGGTCAAGGTCAGTGAAAGAGACTCGAA
The PBM binding z-score of the first is higher: 5.82 for the first, 5.48 for the second.

Compared with GCTGCTAGGTCAACTGATGGTCAACTAAAGCTCG, GATACGGGGTCAAGGCCAGAGTACGCGTATTGAT is higher in PBM binding z-score: 2.07 for the first, 6.27 for the second.

Going from TAGCCTAGGTTATGGGCCAGTATACCACGCGAAC to ATCTCTAGGTTAAGATAGTTCAGTGAATGCAAAT, the PBM binding z-score rises from -0.0238 to 2.26.

First: GGAACGAGGTCAAGTTGATAGCAGAGTTTGATGG
Second: TCGTGTAGGTTACGGGGGCATTCAGGGATGAAGA
The PBM binding z-score of the first is higher: 5.84 for the first, 4.42 for the second.

First: TAGCCTAGGTCATGGGCCAGTGTACCACGCGAAC
Second: TAGCCTAAGTCATGCGGGCCAGTATAGTGTCGGC
The PBM binding z-score of the first is higher: 2.18 for the first, -0.392 for the second.

First: CATACAGGGTCGGCTAGGCCAGAGTAGGGACGGC
Second: AGTCAAAGTGCATCTAGGTAACGTAAGATATGCT
The PBM binding z-score of the first is higher: 0.863 for the first, 0.567 for the second.

Going from CTCGAAAGGTCGTGCTCAGATGAGTATACCAAAC to CGTCAAAGGTCAAGGTCAGTGAAAGAGACTCGAA, the PBM binding z-score rises from 3.09 to 5.77.

Going from AGAATGAGGTCATTAAGATCAGGGAATTGCGGTC to TATAAAGGGTCAAAGGCCAGAGTACGAATGTCGA, the PBM binding z-score falls from 5.8 to 4.86.

Going from AGAATGAGGTCATACGTAGATCAGGGAAGAAAGT to CCTCGGAGGACAGAAGGTCAAAGCTGTCCGCTTT, the PBM binding z-score falls from 5.41 to 2.84.

Compared with TAGCCTAGTTCATGCGGGCCAGTATAGTGTCGGC, AATACAGGGTAACTAGGCCAGAGTAGGTACGAAT is lower in PBM binding z-score: 1.14 for the first, 0.199 for the second.

First: CGTCCAAGGTCAATGCTAGATCAGTGAAAGCATT
Second: TGAATGAGGTTAAATATCAGGGAACGTGGCGTCG
The PBM binding z-score of the first is higher: 3.51 for the first, 1.54 for the second.

Compared with CCTACTCGGCCAAAAAGGTCATTGATGCCGATAA, AGAATGAGATTACCAAAGATCAGGGAAACGCTTG is lower in PBM binding z-score: 4.9 for the first, -0.0977 for the second.

Compared with TTACCAAGGTGAAAGGTCGTTGCTGCACGCCTTG, CCTACTGGGCCACTAAAGGTCATTGATTCAGTGA is higher in PBM binding z-score: 3.19 for the first, 4.05 for the second.

Going from CTATGTAGGTTACGGGGGTCATTCAGTTTGAAAG to ATCGAAAGGTCCAAGGTGAGTATACCCACCCGAA, the PBM binding z-score falls from 7.72 to 0.423.

Going from CGTCTAAGGTCATAGGAGGTCAGTGAAGACAGAT to TAGCCTAGGTCATGCGGCCCAGTATAGTGTCGGC, the PBM binding z-score falls from 6.86 to 1.77.

Going from CTATGTGGGTTAAGGGGGTCATTCAGTTTGAAAG to ATATGTAGGTTATCGGGTCATACAGTTTGCGCAT, the PBM binding z-score falls from 7.5 to 5.13.

Compared with ATATGTAGGTTAAGCGTCATTCAGGTTGGTTCGC, TCTCGGAGGACACTAAAGGTCAGAGCTCGACATC is higher in PBM binding z-score: 0.888 for the first, 3.2 for the second.

Reference: the supplement of paper PMC6555819
